An excerpt weighted towards active compounds, which were near 0.28% of everything screened.
mcGAS lum – blocks mouse cGAS activity | Q8C6L5 | recombinant cGAS, Kinase-Glo ATP depletion luminescence | inhibition, % at 12.5 µM | actives 0.15% (n = 160,000);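 also: 0% = negative control wells and 100% = reference inhibitor with no enzyme activity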
NPYLR7 ag – activates Aedes aegypti NPYLR7 receptor | activation, % at 10 µM | AID 1259423 | HEK293T NPYLR7/Galpha15, GCaMP6s calcium fluorescence | actives 0.15% (n = 270,000); in the data active = activation above about 40%;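 also: 0% = vehicle and 100% = reference agonist at the receptor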
hcGAS inh – human cGAS inhibition | actives 0.081% (n = 290,000) | recombinant h-cGAS, ATP depletion, Kinase-Glo luminescence | inhibition, % at 12.5 µM | AID 1259398 | Q8N884;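 also: 0% = vehicle reaction and 100% = reaction without DNA for no activity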
Starred values were filed as active, the others as inactive; nt = no result given. Rule as the data show it, unless noted: active = inhibition above about 40%; inactive = the rest.

SMILES	mcGAS lum	NPYLR7 ag	hcGAS inh
CC(C)(C)c1nc(CCN)no1	-1	nt	5
O=C1NC(=O)C2=Cc3ccc(O)cc3OC2(O)N1 (configuration not stated)	-3	193*	-1
O=c1c(O)c(-c2ccc(O)c(O)c2)oc2c(O)c(O)cc(O)c12	nt	-3	47*
CC(=O)N1CN(C(C)=O)CN(C(C)=O)C1	nt	-5	-1
N#CC1C(=N)Oc2c(c(=O)oc3ccccc23)C1c1ccc([N+](=O)[O-])o1 (configuration not stated)	59*	-12	-7
COc1ccc(C)cc1-n1c(=S)[nH]c2ccccc2c1=O	nt	11	-8
CCCc1cncnc1N1CCC(NC2CN3CCC2CC3)CC1 (configuration not stated)	-6	nt	-9
N#CC(C#N)=Cc1ccc(-c2ccccc2)cc1	49*	-2	-4
CCN(CC)P1(=S)c2c(C)nn(-c3ccccc3)c2N=C(c2ccc(F)cc2)N1C (configuration not stated)	-4	-1	-5
O=C(NCCCN1CCCC1=O)C(C1CCCC1)N1CCN(C(=O)Cc2cccs2)CC1 (configuration not stated)	-3	-8	-4
C#CCN(C)S(=O)(=O)c1ccc(Cn2nc(C(=O)Nc3ccc(C(C)C)cc3)c3ccccc32)cc1	-5	21	-8
O=C1C=C2C(=CCOC2O)O1 (configuration not stated)	106*	nt	88*
Cn1nc(-c2cccc3c2CCNC3)ccc1=O	nt	5	-7
COCc1nc(-c2cccc(CN3CCN(C(=O)Cc4cccc(F)c4)CC3)c2)no1	-5	-5	0
Oc1c(Cl)c(Cl)c(Cl)c(Cl)c1Cl	nt	6	70*
O=S(=O)(c1ccccc1)N1C2Cc3ccccc3C21 (configuration not stated)	nt	-3	3
CCCCCCCCCCC(=O)N1CCN(CCOC(c2ccccc2)c2ccccc2)CC1	-6	4	-4
CCN(C)CCc1c[nH]c2ccc(NC(=O)c3ccc(C#N)cc3)cc12	-5	6	-4
Cc1cccc(-n2nc(-c3ccccc3)c3c2N(CC(=O)NCc2ccco2)C(=O)CSC3c2ccsc2)c1C (configuration not stated)	-7	16	-4
CC(=O)O.CC(=O)O.[Cd]	nt	-9	74*
CCn1c(C)c(C(=O)CN(CCN2CCOCC2)C(=O)COc2ccc(Cl)cc2)c(C)c1C(=O)OC	-3	-12	-3
N#CC(C#N)=Cc1ccc(O)cc1	nt	4	-7
CCOc1ccccc1NC(=O)N1CCN(CCOC(c2ccccc2)c2ccccc2)CC1	-7	4	-8
O=[N+]([O-])c1c(Cl)ccc2c1no[n+]2[O-]	93*	2	61*
O=[N+]([O-])c1cc(C(F)(F)F)cc2c1no[n+]2[O-]	nt	10	0
O=C(NOCc1ccccc1)c1nn(Cc2ccc(-c3ccccc3)cc2)c2ccccc12	-4	25	-6
CCNC(=O)[C@H]1O[C@@H](n2cnc3c(N)ncnc32)C(O)[C@H]1O (some centres not stated)	-3	191*	-1
Cc1ccc(N2C(=O)NC(=O)/C(=C/c3cn(C)c4ccccc34)C2=O)cc1	-1	2	-3
CC[C@@]1(O)C[C@H](O)c2c(cc3c(c2O)C(=O)c2c(O)ccc(O)c2C3=O)[C@H]1C(=O)OC	nt	-13	-6
CCn1nc(-c2cccs2)nc2c(=O)n(C)c(=O)nc1-2	59*	12	17

High-throughput results from PubChem.
